Experimental data reported in PubChem BioAssay AID1347156 (National Center for Advancing Translational Sciences (NCATS), 2019).
Records with an inconclusive call do not appear. Calls of active or inactive are those of the source. The call rests on the fitted dose curve; in most records, active means well fitted cell-killing curve with a large enough effect; inconclusive means small, poorly fitted or top-dose-only effect; inactive means flat fitted curve, though single readings scatter.

test: DAPI mCherry counterscreen qHTS for Zika virus inhibitors; settings: Vero cells, DAPI nuclear count cytotoxicity, imaging 48-72 h, infected with Zika reporter virus, MOI 1; series mostly up to 32.6 µM; further: nearly all actives have a fitted effect of over 55% in size
How it was run: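 Imaging read-out after fixation and Hoechst nuclear staining: percent infection from mCherry-positive cells (above 3 SD of negative controls) and nuclear counts. Setup: Vero cells pre-plated overnight, compound added, infected with ZIKV-mCherry (MOI 1), 48-72 hrs, 37 degrees C.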
Potency means the concentration at half of the fitted maximal effect.

| SMILES | Potency |
| --- | --- |
| Fc1cc(C2=Nn3c(COc4ccc(Cl)cc4Cl)nnc3S/C2=C\c2ccc(-c3ccc(Cl)cc3)o2)c(Cl)cc1Cl | inactive |
| CN(CC(=O)N(Cc1ccc(C2CCCCC2)cc1)c1ccc(C(=O)O)cc1)S(=O)(=O)c1c(F)c(F)c(F)c(F)c1F | 5.62 µM (active) |
| CN(C)[C@@H]1C(=O)C(C(N)=O)=C(O)[C@@]2(O)C(=O)C3=C(O)c4c(O)cccc4C[C@H]3C[C@@H]12 | inactive |
| NC(=O)c1ccc2nc(-c3ccc(Oc4ccc(Cl)cc4)cc3)[nH]c2c1 | 31.6 µM (active) |
| O=C(O)CCc1ccc(-c2ccc(Cl)cc2)n1-c1cccc(C(F)(F)F)c1 | 25.1 µM (active) |
| COC(=O)c1ccc([C@H]2Nc3ccc(S(=O)(=O)Nc4ccc(C)cc4)cc3[C@H]3C=CC[C@H]32)cc1 | inactive |
| O=C(O)c1ccc(C2Nc3ccccc3-c3nnc(SCc4ccc(Cl)cc4)nc3O2)cc1 (configuration not stated) | inactive |
| O=C(O)Cc1cccc(OCCCN(Cc2cccc(C(F)(F)F)c2Cl)CC(c2ccccc2)c2ccccc2)c1 | 15.8 µM (active) |
| Cc1cc(N2CCOCC2)cc2[nH]c(-c3c(NC[C@@H](O)c4cccc(Cl)c4)cc[nH]c3=O)nc12 | 12.6 µM (active) |
| CO[C@H]1C[C@@H](O[C@@H]2/C(C)=C/C[C@@H]3C[C@@H](C[C@]4(CC[C@H](C)[C@@H](C5CCCCC5)O4)O3)OC(=O)[C@@H]3C=C(C)/C(=N/O)[C@H]4OC/C(=C\C=C\[C@@H]2C)[C@]43O)O[C@@H](C)[C@H]1O | 11.2 µM (active) |
| CCCCc1nn2c(=O)cc(COC(=O)c3ccc(NC(=O)c4ccccc4Cl)cc3)nc2s1 | 22.4 µM (active) |
| O=C(O)c1ccc(CCCc2ccc(OCCc3ccc(F)cc3)cc2)o1 | 31.6 µM (active) |
| Cc1c(Cl)cccc1NS(=O)(=O)c1ccc(NS(=O)(=O)c2ccc3c(c2)OCCO3)cc1 | 31.6 µM (active) |
| O=C(O)c1cnn(-c2nc3cc(OC(F)(F)F)c(Cl)cc3[nH]2)c1 | inactive |
| CCOC(=O)c1cccc(NC(=O)CSc2ncc3c(n2)-c2ccc(Cl)cc2N(Cc2ccccc2)S3(=O)=O)c1 | inactive |
| Cc1cc(S(=O)(=O)Nc2ccc(C(=O)O)cc2)c(C)c(S(=O)(=O)c2ccc(Cl)cc2)c1 | inactive |

| SMILES | Potency |
| --- | --- |
| Cc1cccc(C)c1-n1c(SCC(=O)Nc2ccc(C(=O)O)cc2)nnc1-c1cccc([S+](=O)([O-])N2CCCC2)c1 | inactive |
| N#CC1C(=O)Nc2scc(-c3ccc(-c4ccccc4O)cc3)c2C1=O (configuration not stated) | 8.91 µM (active) |
| Cc1ccc(-n2[nH]c(C)c(N=Nc3cccc(-c4cccc(C(=O)O)c4)c3O)c2=O)cc1C | 14.1 µM (active) |
| CCN(Cc1cccc(S(=O)(=O)O)c1)c1ccc(C(=C2C=CC(=[N+](CC)Cc3cccc(S(=O)(=O)O)c3)C=C2)c2ccc(O)cc2S(=O)(=O)O)cc1 | inactive |
| O=C(Nc1ccc(S(=O)(=O)N2CCOCC2)cc1)c1cc(Cl)ccc1NS(=O)(=O)c1ccc(Cl)s1 | 15.8 µM (active) |
| COc1cc(Nc2nc3ccccc3nc2NS(=O)(=O)c2ccc(NC(=O)c3ccc(OC)c(C)c3)cc2)cc(OC)c1 | 6.31 µM (active) |
| CC1CCC(C(=O)N(c2cc(C#CC(C)(C)C)sc2C(=O)O)C2CCC(O)CC2)CC1 (configuration not stated) | 25.1 µM (active) |
| C/C(=C\c1ccc(C(=O)O)cc1)c1ccc2c(c1)C(C)(C)CCC2(C)C | 20 µM (active) |
| CC(C)=CCc1c2c(c3occ(-c4ccc(O)c(O)c4)c(=O)c3c1O)C=CC(C)(C)O2 | 8.91 µM (active) |
| CNC(=O)c1cc(Oc2ccc(NC(=O)Nc3ccc(Cl)c(C(F)(F)F)c3)cc2)ccn1 | 4.47 µM (active) |
| CCOc1nc2cccc(C(=O)OC(C)OC(=O)OC3CCCCC3)c2n1Cc1ccc(-c2ccccc2-c2nn[nH]n2)cc1 (configuration not stated) | 15.8 µM (active) |
| O=C(O)c1cccc(-c2ccc(-c3cn(C(=O)N4CCCCC4Cc4ccccc4)nn3)cc2)c1 (configuration not stated) | 35.5 µM (active) |
| COc1ccc(S(=O)(=O)Nc2cc(-c3c(O)ccc4ccccc34)c(O)c3ccccc23)cc1 | 10 µM (active) |
| CCCCCCCCc1ccc(CCC(N)(CO)CO)cc1 | 10 µM (active) |
| O=C(O)C(Cc1cc(I)c(O)c(I)c1)c1ccccc1 (configuration not stated) | 4.47 µM (active) |
| CCOc1ccc(C(=O)Nc2cccc(C(=O)OCc3cc(=O)n4nc(C5CC5)sc4n3)c2)cc1 | 11.2 µM (active) |
